Laboratory results published in PubChem BioAssay AID1159580 (chemical genetic matrix, 2015).
Out of some 5,500 compounds screened, about 2,000 (36%) were called active. Another 18% or so got no clear call; they are omitted. Cut-off read from the data, not from the text of the source: active = normalized growth mostly below about 0.91 (no sharp cut-off); inconclusive = no clear call, values can overlap the other calls; inactive = mostly above about 0.92. Some of the results follow.

Assay: chemical genetic growth profiling, strain panel (AID 1159580);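 note: tested at 20 µM; growth read once vehicle control cultures reached saturation at 30 °C; 1 = growth at the plate median or of vehicle wells; lower values mean less growth of the strain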
Conditions: S. cerevisiae deletion strains, growth OD
[1] = locus YAL021C, strain ccr4, hits give low values
[2] = locus YAL026C, strain drs2, hits give low values
[3] = locus YAL030W, strain snc1, hits give low values
[4] = locus YBL061C, strain skt5, hits give low values
[5] = locus YBR009C, strain hhf1, hits give low values
[6] = locus YBR023C, strain chs3, hits give low values
[7] = locus YBR171W, strain sec66, hits give low values
[8] = locus YBR231C, strain swc5, hits give low values
[9] = locus YBR279W, strain paf1, hits give low values
[10] = locus YCL011C, strain gbp2, hits give low values
[11] = locus YCL016C, strain dcc1, hits give low values
[12] = locus YCL061C, strain MRC1, hits give low values
[13] = locus YCL069W, strain vba3, hits give low values
[14] = locus YCR088W, strain abp1, hits give low values
[15] = locus YDL005C, strain med2, hits give low values
[16] = locus YDL040C, strain nat1, hits give low values
[17] = locus YDR001C, strain nth1, hits give low values
[18] = locus YDR069C, strain doa4, hits give low values
[19] = locus YDR137W, strain rgp1, hits give low values
[20] = locus YDR159W, strain sac3, hits give low values
[21] = locus YDR297W, strain sur2, hits give low values
[22] = locus YDR334W, strain swr1, hits give low values
[23] = locus YDR335W, strain msn5, hits give low values
[24] = locus YDR392W, strain spt3, hits give low values
[25] = locus YEL003W, strain gim4, hits give low values
[26] = locus YEL037C, strain rad23, hits give low values
[27] = locus YEL061C, strain CIN8 (second series), hits give low values
[28] = locus YER015W, strain faa2, hits give low values
[29] = locus YER016W, strain bim1, hits give low values
[30] = locus YER111C, strain swi4, hits give low values
[31] = locus YER155C, strain BEM2 (second series), hits give low values
[32] = locus YFR010W, strain ubp6, hits give low values
[33] = locus YGL167C, strain pmr1, hits give low values
[34] = locus YGL173C, strain kem1, hits give low values
[35] = locus YGL227W, strain vid30, hits give low values
[36] = locus YGL240W, strain doc1, hits give low values
[37] = locus YGL253W, strain hxk2, hits give low values
[38] = locus YHR013C, strain ard1, hits give low values
[39] = locus YHR027C, strain rpn1, hits give low values
[40] = locus YHR142W, strain chs7, hits give low values
[41] = locus YJL092W, strain hpr5, hits give low values
[42] = locus YJL095W, strain BCK1 (second series), hits give low values
[43] = locus YJL115W, strain asf1, hits give low values
[44] = locus YJL129C, strain trk1, hits give low values
[45] = locus YJL154C, strain vps35, hits give low values
[46] = locus YJL164C, strain tpk1, hits give low values
[47] = locus YJL166W, strain qcr8, hits give low values
[48] = locus YJL187C, strain SWE1, hits give low values
[49] = locus YKL160W, strain elf1, hits give low values
[50] = locus YKR026C, strain gcn3, hits give low values
[51] = locus YKR091W, strain srl3, hits give low values
[52] = locus YLL001W, strain dnm1, hits give low values
[53] = locus YLL026W, hits give low values
[54] = locus YLL041C, strain sdh2, hits give low values
[55] = locus YLR027C, strain aat2, hits give low values
[56] = locus YLR221C, strain rsa3, hits give low values
[57] = locus YLR258W, strain gsy2, hits give low values
[58] = locus YLR262C, strain YPT6 (second series), hits give low values
[59] = locus YLR320W, strain mms22, hits give low values
[60] = locus YLR342W, strain FKS1, hits give low values
[61] = locus YLR357W, strain rsc2, hits give low values
[62] = locus YLR370C, strain arc18, hits give low values
[63] = locus YLR384C, strain iki3, hits give low values
[64] = locus YML120C, strain ndi1, hits give low values
[65] = locus YMR058W, strain fet3, hits give low values
[66] = locus YMR125W, strain sto1, hits give low values
[67] = locus YMR129W, hits give low values
[68] = locus YMR205C, strain PFK2, hits give low values
[69] = locus YMR231W, strain pep5, hits give low values
[70] = locus YNL071W, strain lat1, hits give low values
[71] = locus YNL209W, strain ssb2, hits give low values
[72] = locus YNL248C, strain rpa49, hits give low values
[73] = locus YNL322C, strain KRE1 (second series), hits give low values
[74] = locus YNR049C, strain mso1, hits give low values
[75] = locus YOR001W, strain rrp6, hits give low values
[76] = locus YOR070C, strain gyp1, hits give low values
[77] = locus YOR080W, strain dia2, hits give low values
[78] = locus YOR083W, strain WHI5, hits give low values
[79] = locus YOR106W, strain vam3, hits give low values
[80] = locus YOR265W, strain rbl2, hits give low values
[81] = locus YOR270C, strain vph1, hits give low values
[82] = locus YOR290C, strain snf2, hits give low values
[83] = locus YPL051W, strain arl3, hits give low values
[84] = locus YPL078C, strain atp4, hits give low values
[85] = locus YPL106C, strain sse1, hits give low values
[86] = locus YPL240C, strain hsp82, hits give low values

Measured: normalized growth

COc1ccc(/C=C/C(=O)c2cc(O)ccc2O)cc1
active: [1] 0.81 | [2] 0.224 | [3] 0.31 | [4] 0.38 | [5] 0.15 | [6] 0.314 | [7] 0.521 | [8] 0.324 | [9] 0.242 | [10] 0.15 | [11] 0.227 | [12] 0.167 | [13] 0.13 | [14] 0.263 | [15] 0.424 | [16] 0.646 | [17] 0.344 | [18] 0.844 | [19] 0.285 | [20] 0.268 | locus YDR195W, strain ref2 0.482 | [21] 0.362 | [22] 0.172 | [23] 0.238 | [24] 0.0876 | [25] 0.133 | [26] 0.617 | [27] 0.0921 | [28] 0.429 | [29] 0.426 | [30] 0.0945 | [31] 0.106 | [32] 0.685 | [33] 0.894 | [34] 0.516 | [35] 0.103 | [36] 0.48 | [37] 0.172 | [38] 0.421 | [39] 0.661 | locus YHR030C, strain SLT2, hits give low values 0.432 | locus YHR079C, strain IRE1, hits give low values 0.456 | [40] 0.101 | [41] 0.272 | [42] 0.0826 | locus YJL095W, strain BCK1, hits give low values 0.427 | [43] 0.416 | [44] 0.373 | [45] 0.613 | [46] 0.152 | [47] 0.141 | [48] 0.269 | locus YJR066W, strain TOR1, hits give low values 0.465 | [49] 0.136 | [50] 0.449 | [51] 0.593 | [52] 0.338 | [53] 0.226 | [54] 0.379 | [55] 0.267 | locus YLR113W, strain HOG1, hits give low values 0.396 | [56] 0.113 | [57] 0.333 | [58] 0.289 | [59] 0.123 | [60] 0.248 | [61] 0.717 | [62] 0.72 | [63] 0.605 | [64] 0.221 | [65] 0.152 | [66] 0.156 | [67] 0.546 | [68] 0.178 | [69] 0.522 | [70] 0.0772 | locus YNL183C, strain NPR1, hits give low values 0.475 | [71] 0.606 | [72] 0.319 | [73] 0.462 | [74] 0.594 | [75] 0.349 | [76] 0.309 | [77] 0.71 | [78] 0.38 | [79] 0.391 | locus YOR231W, strain MKK1, hits give low values 0.464 | [80] 0.425 | [81] 0.191 | [82] 0.145 | [83] 0.29 | [84] 0.166 | [85] 0.483 | [86] 0.275 | locus YPL256C, strain CLN2, hits give low values 0.551

COc1ccc(C=CC(=O)c2ccc(O)cc2O)cc1OC
active: [2] 0.876 | [4] 0.811 | [5] 0.867 | [6] 0.797 | [8] 0.86 | [9] 0.879 | [19] 0.59 | locus YDR195W, strain ref2 1.16 [resistant] | [24] 0.361 | [31] 0.696 | [37] 0.862 | [38] 0.842 | [40] 0.645 | [42] 0.863 | [44] 0.818 | [46] 0.859 | [47] 0.83 | [49] 0.83 | [53] 0.914 | [55] 0.886 | [56] 0.855 | [57] 0.914 | [58] 0.65 | [59] 0.732 | [64] 0.833 | [68] 0.759 | [70] 0.666 | [75] 0.87 | [76] 0.883 | [78] 0.835 | [79] 0.814 | [81] 0.653 | [82] 0.767 | [83] 0.768 | [84] 0.828
inactive: [1] 0.908 | [3] 0.964 | [7] 0.965 | [10] 0.934 | [11] 0.936 | [12] 0.976 | [13] 0.975 | [14] 0.982 | [15] 0.983 | [16] 0.984 | [17] 0.971 | [18] 0.953 | [20] 0.893 | [21] 0.968 | [22] 0.974 | [23] 0.973 | [25] 0.936 | [26] 0.983 | [27] 0.977 | [28] 0.965 | [29] 0.979 | [30] 0.994 | [32] 0.96 | [33] 0.961 | [34] 0.972 | [35] 0.987 | [36] 0.893 | [39] 0.982 | [41] 0.972 | [43] 0.989 | [45] 0.998 | [48] 0.929 | [50] 0.976 | [51] 0.989 | [52] 0.935 | [54] 0.978 | [60] 0.96 | [61] 0.992 | [62] 0.929 | [63] 0.995 | [65] 0.908 | [66] 0.933 | [67] 0.98 | [69] 0.996 | [71] 0.958 | [72] 0.935 | [73] 0.996 | [74] 0.974 | [77] 0.991 | [80] 0.969 | [85] 0.881 | [86] 0.973
